High-throughput results deposited in PubChem BioAssay by several laboratories.
Shown are actives, neighbours in structure and some others; about 2.2% of the full set was active somewhere.
KLK7 zymogen act – activates the human kallikrein-7 zymogen; P49862; purified proKLK7, EDANS-DABCYL substrate fluorescence; 100% is mature enzyme control, 0% vehicle; activation, % at 7 µM; actives 0.9% (n = 370,000);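 active = activation above the mean of all tested compounds plus 3 SD, computed per campaign excluding outliers beyond control limits, cut at about 13% in these data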
GC-B act – GC-B (human) receptor activation; AID 1920062; activation, % at 10 µM; HEK293-GC-B cells, CNP EC30, cGMP TR-FRET; 0% at EC30 CNP, 100% saturating CNP; actives 0.11% (n = 370,000);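 active = activation at 10 µM reaching about 35% in either raw or pattern-adjusted values, limit read from the data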
ADAM17 inh – inhibits human ADAM17; P78536; recombinant ADAM17, EDANS/DABCYL FRET peptide cleavage; inhibition, % at 6.95 µM; actives 0.83% (n = 370,000);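 active = inhibition above the mean of compounds lying between control limits plus 3 SD, set per campaign, cut at about 8.5% in these data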
ADAM10 inh – ADAM10 inhibition, QFRET primary screen; O14672; recombinant ADAM10, EDANS/DABCYL FRET peptide cleavage, 3 h; inhibition, % at 7 µM; actives 0.62% (n = 370,000); AID 720582;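 active = inhibition above a per-campaign cutoff equal to the mean of compounds falling between control-based bounds plus 3 SD, cut at about 20% in these data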
NPR1 activator – GC-A (human) enzyme activation; HEK293 GC-A cells, cGMP TR-FRET, EC30 ANP; 0% at EC30 ANP, 100% saturating ANP; activation, % at 10 µM; actives 0.14% (n = 370,000); AID 1671463; in the data active = activation above about 40%
ADAM10 ctr – ADAM10 inhibition, counter-screen for ADAM17 exosite hits; AID 743256; shares compounds with ADAM17 inh; actives 47% (n = 2,900); inhibition, % at 6.95 µM; recombinant ADAM10, EDANS/DABCYL FRET peptide cleavage, 3 h;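 active = mean inhibition over the triplicate runs exceeds the activity threshold set in the earlier primary screen, cut at about 20% in these data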
ADAM17 confirm – confirmation of inhibitors of human ADAM17; shares compounds with ADAM17 inh; recombinant ADAM17, EDANS/DABCYL QFRET peptide cleavage; inhibition, % at 6.95 µM; actives 65% (n = 2,900);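 active = mean inhibition across replicates above the hit cutoff set in the primary screen, cut at about 8.5% in these data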
Each line names hits and unclear results; the compound was inactive in the other large screens (follow-up assays come after a bar, where shown); ! = not confirmed by another sample.

COc1ccc(OC)c(NC(=O)CCC(=O)Nc2nnc(C(C)C)s2)c1	ADAM17 inh 12 | ADAM10 ctr inactive | ADAM17 confirm inactive
Cc1ccc(S(=O)(=O)N2CCOC2CNC(=O)C(=O)NCCCc2ccccc2)cc1 (stereo not given)	ADAM17 inh 9.3 | ADAM10 ctr 22 | ADAM17 confirm 21
C=CC[C@H](CC(=O)N[C@H](CO)Cc1ccccc1)C(=O)N[C@H](COC(=O)[C@@H](CC=C)CC(=O)OC(C)(C)C)Cc1c[nH]c2ccccc12	ADAM17 inh 14 | ADAM10 ctr 27 | ADAM17 confirm 15
COC(=O)[C@]12C[C@H](CC(=O)NCCc3ccccc3OC)C(=O)N(Cc3ccc(Cl)cc3Cl)C1=C[C@H](COCc1ccccc1)O[C@@H]2C	none
C=CCC[C@@H](CCCCC)OC(=O)/C=C/[C@H](O)[C@@H](O)C[C@@H](O)CC=C	none
Cc1ccc(C=Nn2c(-c3n[nH]c4c3CCC4)n[nH]c2=S)o1	none
COC(=O)[C@]12C[C@H](CC(=O)NCCc3ccccc3OC)C(=O)N(CCC3=CCCCC3)C1=C[C@H](C1CCCC1)O[C@@H]2C	none
Cc1ccccc1/C=N\NC(=O)c1ccc(Cn2cccn2)o1	none
CC(C)Oc1cc(NC(=O)CS(=O)CC(=O)Nc2cccc(C(F)(F)F)c2)c(Cl)cc1Cl (stereo not given)	ADAM17 inh 9.2 (no result: GC-B act, NPR1 activator) | ADAM10 ctr 31 | ADAM17 confirm 16
CCOC(=O)/C=C1\CN(Cc2ccc(OC)cc2)S(=O)(=O)c2ccccc21	ADAM17 inh 9.7 | ADAM10 ctr inactive | ADAM17 confirm 15
CCN(CC)C(=O)[C@H]1C[C@H](CC(=O)NCCCn2ccnc2)C(=O)N2CCc3c([nH]c4cc(CCC(=O)N(C)C)ccc34)[C@]12C	none
CCOC(=O)C1=C(C)NC(C)=C(C(=O)OCC)C1c1ccc([N+](=O)[O-])s1	ADAM17 inh 9.2! | ADAM10 ctr 24 | ADAM17 confirm 12
COc1cc(NC(=O)NC2CCCCN(Cc3cccc(Cl)c3)C2=O)cc(OC)c1 (stereo not given)	none
CN(C)c1nc2sc3c(c2c(=O)n1C)CC(C)(C)OC3	none
COC(=O)[C@]12C[C@H](CC(=O)N3CCC(c4ccccc4)CC3)C(=O)N(Cc3cccc4ccccc34)C1=C[C@H](COCc1ccccc1)O[C@@H]2C	none
CCN(CC)CCCN1C(=O)C2=C(C1=O)C1N(C)c3ccccc3[C@@]13C[C@@H](CO)N(C(=O)CCC(=O)OC)C3=N2 (stereo not given in full)	none
CCOCCn1c(COc2ccccc2)nc2ccccc21	ADAM17 inh 9.4 | ADAM10 ctr inactive | ADAM17 confirm inactive
O=C(c1ccc(F)cc1Cl)N1CCCC(c2nc(-c3cccs3)no2)C1 (stereo not given)	none
O=C(Nc1cccc(S(=O)(=O)C(F)F)c1)c1ccc(S(=O)(=O)N2CCOCC2)cc1	ADAM17 inh 11 | ADAM10 ctr inactive | ADAM17 confirm 9.6
C[C@H](CO)N1C[C@H](C)[C@@H](CN(C)S(=O)(=O)c2ccc(F)cc2)Oc2ccc(NC(=O)Nc3ccc(C(F)(F)F)cc3)cc2C1=O	ADAM17 inh 9.0, ADAM10 inh 26 | ADAM10 ctr 37 | ADAM17 confirm 19
N#Cc1ccc(/C=C2\CC3(OC(=O)c4ccc(Cl)cc4)CCCN2C3)cc1 (stereo not given)	none
O=C1N[C@H](Cc2ccccc2)COC(=O)[C@H](Cc2ccc(F)cc2)CC/C=C/C[C@H]1CC(=O)N(CCO)Cc1ccccc1	ADAM17 inh 8.7 | ADAM10 ctr 21 | ADAM17 confirm 11
CC(NC(=O)c1ccco1)C(=O)N1CCN(c2ccccc2)CC1 (stereo not given)	ADAM17 inh 9.2 | ADAM10 ctr inactive | ADAM17 confirm inactive
Cc1cccc2cc(CN(Cc3cccs3)Cc3nnnn3Cc3ccccc3)c(=O)[nH]c12	ADAM17 inh 11 | ADAM10 ctr inactive | ADAM17 confirm inactive
O=C(COC(=O)c1ccccc1NCCO)NCCC1=CCCCC1	none
Cc1cc(NC(=O)/C(C#N)=C/c2ccco2)n(-c2ccccc2)n1	ADAM17 inh 9.0 | ADAM10 ctr 20 | ADAM17 confirm 11
CCOC(=O)c1oc2cc(O)cc(C)c2c(=O)c1-c1cscn1	ADAM17 inh 10 | ADAM10 ctr inactive | ADAM17 confirm inactive
O=C(OCCN1CCN(C2CN(Cc3cn(Cc4ccccc4C(F)(F)F)nn3)S(=O)(=O)C2)CC1)c1cc2ccccc2o1 (stereo not given)	none
COc1ccc2c3c([nH]c2c1)C1CC2C(CC(O)C(OC)C2CO)CN1CC3 (stereo not given)	none
COc1ccc2ccccc2c1C=Nn1c(-c2n[nH]c3c2CCC3)n[nH]c1=S	ADAM17 inh 10 | ADAM10 ctr inactive | ADAM17 confirm inactive
C[C@H](O)[C@@H]1C(=O)N2CCc3c([nH]c4c(-c5ccccc5)cccc34)[C@@H]2C[C@@H]1N(C)C(=O)c1cc(Cl)cc(Cl)c1	none
CCO[C@H]1OC(C(=O)NCc2nc3ccccc3[nH]2)=C[C@@H](c2csc3ccccc23)[C@@H]1CCCO	ADAM17 inh 12 | ADAM10 ctr inactive | ADAM17 confirm inactive
CCCCCCN1CCN(C2CN(Cc3cn(Cc4ccc(Cl)cc4)nn3)S(=O)(=O)C2)CC1 (stereo not given)	ADAM17 inh 8.9 | ADAM10 ctr inactive | ADAM17 confirm inactive
COCC(=O)N1CC[C@H]2[C@@H]1c1cc(-c3cccc(OC)c3)ccc1N(C)[C@H]2CO	none
O=[N+]([O-])c1ccc(CSc2nnc(-c3cccc(Cl)c3)n2Cc2ccco2)cc1	none
O=c1ccc(C(F)(F)F)cn1Cc1cc(=O)n2ccsc2n1	none
O=C(COC(=O)/C=C/c1ccc(Cl)cc1)NC(=O)NCc1ccccc1	ADAM17 inh 9.9 | ADAM10 ctr 26 | ADAM17 confirm 15
CCCCN(Cc1ccccc1)S(=O)(=O)c1cc2c(cc1Br)CC(C)N2C(C)=O (stereo not given)	ADAM17 inh 11 | ADAM10 ctr inactive | ADAM17 confirm 12
CNC(=O)C1CC(=O)N/C(=N/N=C(\C)c2cccs2)S1 (stereo not given)	ADAM17 inh 10 (no result: GC-B act, NPR1 activator) | ADAM10 ctr inactive | ADAM17 confirm 14
O=C1NC(Cc2ccc(O)cc2)c2nc3ccc(Br)cc3c(=O)n2-c2cc3ccccc3cc21 (stereo not given)	none
Cc1ccc(Cn2c(C(CO)Nc3nc(-c4ccc(Cl)c([N+](=O)[O-])c4)cs3)nc3ccccc32)cc1 (stereo not given)	ADAM17 inh 17 | ADAM10 ctr inactive | ADAM17 confirm 9.7
CC(C)=CCC[C@@]1(C(=O)O)[C@@H]2C/C=C(\C)CC/C=C(\C)CC[C@H]1[C@]1(CC2)CO1	none
